Compound activity (PubChem BioAssay)
Sampled rows, rich in hits. Any-hit rate of the full collection: about 3.5%.
mHTT CaM bind = disrupts binding of mutant huntingtin to calmodulin; 190,000 tested, 3.6% active; AID 1671202; P42858; inhibition, % at 15 µM; AlphaScreen His-mHTT/GST-CaM binding, luminescence;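 also: 0% = both proteins with DMSO and 100% = one protein alone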
Pf apPOL block = Pf-apPOL DNA polymerase inhibition. Recombinant Pf-apPOL, molecular beacon fluorescence, 1.5 h. inhibition, % at 10 µM. 210,000 tested, 0.25% active. AID 1794808
Starred values were filed as active, the others as inactive; . = no result given. Rule as the data show it: active = inhibition above about 50%; inactive = the rest.

SMILES	mHTT CaM bind	Pf apPOL block
O=C(Nc1nnc(SCc2cn3ccccc3n2)s1)c1cc(-c2ccco2)on1	-6	12
O=c1oc2ccccc2cc1-c1nc(-c2ccc(Br)cc2)cs1	4	1
Cc1cccc(NC(=O)C2CCCN(c3cn[nH]c(=O)c3)C2)c1 (stereo not drawn)	0	7
COc1cccc(CN2CCc3c([nH]c4ccccc34)C2)c1OC	18	5
COc1ccc(C2/C=C\CN(S(=O)(=O)c3ccc4ccccc4c3)CC(=O)N2Cc2ccc(F)cc2)cc1 (stereo not drawn)	17	-6
COc1cccc2c1Oc1[nH]c(-c3ccc(OC)c(OC)c3OC)nc(=S)c1C2	8	0
C[N+](C)(C)CC(O)COc1ccc(C23CC4CC(CC(C4)C2)C3)cc1 (stereo not drawn)	24	-10
Cc1nc(C2CCCN2Cc2cccs2)n[nH]1 (stereo not drawn)	2	-2
O=S(=O)(C1CC1)N1CCC(c2nc(-c3ccccc3)no2)C1 (stereo not drawn)	-9	-13
Cc1ccccc1CC(=O)Nc1nnc(C2CC(=O)N(c3ccc(Cl)cc3)C2)o1 (stereo not drawn)	88*	-4
C=CCn1c(N=Cc2ccc(Cl)cc2)nc2ccccc21	1	0
O=C(Nc1ccccc1F)c1ccc2nc(-c3ccco3)c(-c3ccco3)nc2c1	-1	3
CCC1CN2C=NC(N3CCN(C(=O)NCc4ccc(F)cc4)CC3)=CC2=N1 (stereo not drawn)	1	-5
CC12CC3CC(C)(C1)CC(c1ccc(O)cc1)(C3)C2	65*	3
O=C(Nc1ccc2c(c1)OC1(CCCCC1)O2)C1CCC(=O)N1C(=O)C1CCCN1 (stereo not drawn)	9	.
CCC(=O)Nc1cccc(-c2noc(C3CCCN(C(=O)c4cc5ccccc5[nH]4)C3)n2)c1 (stereo not drawn)	59*	-4
COc1cccc(Oc2coc3cc(OC(=O)C=Cc4ccccc4)ccc3c2=O)c1	62*	-6
CC(C)n1c(C2CCN(S(=O)(=O)Cc3ccccc3F)C2)nc2ccncc21 (stereo not drawn)	3	0
COc1ccc(NCc2ccccn2)cc1	.	-5
CCCCC(=O)Oc1cc(C)[nH]c(=O)c1[N+](=O)[O-]	-4	2
O=C(Oc1ccc2c(=O)c(-c3ccccc3)coc2c1)c1ccc([N+](=O)[O-])cc1	-7	-5
COc1ccc(Cl)cc1NC(=O)C1CC(=O)N(CCc2c[nH]c3ccc(C)cc23)C1 (stereo not drawn)	75*	0
O=C1CC(NC(=O)c2cc(-c3ccccc3)on2)CN1 (stereo not drawn)	1	-4
COc1ccccc1C(=O)Nc1ccc(-c2ccc([N+](=O)[O-])cc2)cc1	-1	-8
CCSc1nnc(NC(=O)CSc2nnc3c4ccccc4n(CC)c3n2)s1	-4	1
SMILES	mHTT CaM bind	Pf apPOL block
O=[N+]([O-])c1ccc(C2Nc3c(Cl)cccc3C3C=CCC32)cc1 (stereo not drawn)	18	19
CCN(CC)C(=O)CNC(=O)c1nn(-c2ccc(OC)c(OC)c2)c(=O)c2ccccc12	9	-8
O=C(NCc1cc(F)ccc1F)C1CCN(c2cnn(Cc3ccccc3)c(=O)c2)CC1	5	2
CC(=O)c1ccc(Oc2cccc(Cl)c2C#N)cc1	.	-3
N=C1S/C(=C\c2ccc(-c3cccc(F)c3)o2)C(=O)N1c1nccs1	62*	-9
Cc1cccc(NC(=O)N2CCCC(C)(C(=O)NCc3ccc(F)cc3)C2)c1C (stereo not drawn)	0	-11
Cc1[nH]nc(-c2ccc(OC(C)C)cc2O)c1Oc1ccccc1	67*	7
COc1cc(C(=O)N2N=C(c3ccccc3)CC2c2ccc(N(C)C)cc2)cc(OC)c1OC (stereo not drawn)	97*	-1
CCCc1cc(=O)n(-c2ccc([N+](=O)[O-])cc2)[nH]1	52*	-1
CCc1ccc(C2=C/C(=C/c3ccc(C)c(OC)c3)C(=O)O2)cc1	-3	10
O=C(NC(Nc1cccc(Cl)c1)C(=O)c1ccccc1)c1cccs1 (stereo not drawn)	67*	27
Clc1ccccc1-c1noc(-c2ccccc2Br)n1	-83	1
CCOc1ncccc1C(=O)Nc1ccc(Nc2ccccc2)cc1	85*	-2
C1CCN(C2CCN(C3CC4CCC3C4)CC2)CC1 (stereo not drawn)	-7	-4
O=C(Nc1nccs1)C1CCN(C(=O)c2cc(-c3ccco3)[nH]n2)CC1	20	27
O=S(=O)(O)c1ccc(-c2nnc(-c3ccccn3)nc2-c2ccc(S(=O)(=O)O)o2)o1	100*	.
N#CC1=C(N)SC(N)=C(C#N)C1c1cc(Br)ccc1F	11	7
COc1cccc(C2CC(c3cccc(Br)c3)Nc3ncnn32)c1OC (stereo not drawn)	68*	-2
O=C(CSc1nc2ccsc2c(=O)n1C1CC1)NCC1CCCO1 (stereo not drawn)	7	-6
CCN(CC)c1ccc(NC2=C(n3nnc4ccccc43)C(=O)c3ccccc3C2=O)cc1	70*	-3
CC(=O)CC1c2cc(F)ccc2C=C(c2ccsc2)N1c1ccc(C#CC2(O)CCCCC2)cc1 (stereo not drawn)	-12	-8
O=C(NC(Nc1ccc(Br)cc1)C(=O)c1ccccc1)c1cccs1 (stereo not drawn)	63*	-2
COc1ccccc1CNc1ccccc1	3	-10
COc1ccccc1/C=C/C=c1\sc2nc(=O)c(Cc3ccccc3)nn2c1=O	51*	-5
CC(=O)C1=C(O)C(=O)NC1c1ccccc1 (stereo not drawn)	-1	-5
SMILES	mHTT CaM bind	Pf apPOL block
Cc1c(Cl)cccc1NC(=O)c1ccc(-c2cccc([N+](=O)[O-])c2)o1	16	-1
O=C1C(=O)N(Cc2ccccc2Cl)c2ccc(Br)cc21	86*	-2
Fc1cccc(-c2nc(-c3cccc(-c4ccn[nH]4)c3)no2)c1	1	0
O=C(NCc1cccs1)Nc1nc(-c2ccccn2)cs1	100*	-7
COc1ccc(/C=C2\C=C(c3ccccc3)N(c3cccnc3)C2=O)cc1Br	53*	-3
COc1ccc(NC(=O)CSc2ccccc2N)c([N+](=O)[O-])c1	7	-1
CCSc1ccccc1C(=O)NCC1CCN(Cc2ccsc2)CC1	-10	-2
Cc1c(Cl)cccc1NC(=O)N1CC2CCCN2c2ccccc21 (stereo not drawn)	77*	-3
CCOc1ccc(Nc2nc(-c3ccc(OC)c(F)c3)cs2)cc1	32	-4
N#CC1=C2NC(=O)c3c(sc4c3CCCCC4)N2C2=C(C(=O)CCC2)C1c1cccnc1 (stereo not drawn)	37	0
COc1ccc(I)cc1S(=O)(=O)n1nnc2ccccc21	89*	-11
CCNC(=O)C1Cc2ccc(OC)cc2N2CCN(c3ccc(OC)cc3)CC12 (stereo not drawn)	17	-3
O=C(Nc1ccc(Cl)c(Cl)c1)c1ccc(F)c(S(=O)(=O)NCc2ccc(F)cc2)c1	0	-7
CC1CN(Cc2cc([N+](=O)[O-])c3cccnc3c2O)CC(C)O1 (stereo not drawn)	100*	-4
Cc1ccc(-c2csc(=Nc3ccccc3)n2CCO)cc1	52*	-6
CC1CCN(C(=O)C2c3ccccc3CCN2CC(=O)Nc2ccc(Cl)cc2)CC1 (stereo not drawn)	62*	-4
CCOc1cc(N2CCOCC2)c(OCC)cc1N	53*	-6
CC(=O)N1CCc2c(sc(NC(=O)c3sc4ccccc4c3Cl)c2C#N)C1	61*	-23
CC(C)C1C(=O)N(Cc2cn(Cc3ccco3)nn2)CCS(=O)(=O)N1Cc1ccc(-c2ccncc2)cc1 (stereo not drawn)	23	0
